Test results: PubChem BioAssay AID1159580 (chemical genetic matrix, 2015)
The campaign covered roughly 5,500 compounds. About 2,000 (36%) were called active. Another 18% or so got no clear call; they are omitted. Cut-off read from the data, not from the text of the source: active = normalized growth mostly below about 0.91 (no sharp cut-off); inconclusive = no clear call, values can overlap the other calls; inactive = mostly above about 0.92. The list shows a part of the results.

Assay: chemical genetic growth profiling, strain panel (AID 1159580);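 note: tested at 20 µM; growth read once vehicle control cultures reached saturation at 30 °C; 1 = growth at the plate median or of vehicle wells; lower values mean less growth of the strain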
Conditions: S. cerevisiae deletion strains, growth OD

Measured: normalized growth

CC1(C)O[C@@H]2[C@@H](CO[C@@]3(COS(N)(=O)=O)OC(C)(C)O[C@@H]23)O1
inactive: locus YAL021C, strain ccr4, stronger effect = lower value 1.03 | locus YAL026C, strain drs2, stronger effect = lower value 1.03 | locus YAL030W, strain snc1, stronger effect = lower value 1.01 | locus YBL061C, strain skt5, stronger effect = lower value 1.01 | locus YBR009C, strain hhf1, stronger effect = lower value 0.983 | locus YBR023C, strain chs3, stronger effect = lower value 1.02 | locus YBR171W, strain sec66, stronger effect = lower value 1.01 | locus YBR231C, strain swc5, stronger effect = lower value 0.981 | locus YBR279W, strain paf1, stronger effect = lower value 1.02 | locus YCL011C, strain gbp2, stronger effect = lower value 1.01 | locus YCL016C, strain dcc1, stronger effect = lower value 1.04 | locus YCL069W, strain vba3, stronger effect = lower value 1.01 | locus YCR088W, strain abp1, stronger effect = lower value 1.01 | locus YDL005C, strain med2, stronger effect = lower value 1.02 | locus YDL040C, strain nat1, stronger effect = lower value 0.997 | locus YDR001C, strain nth1, stronger effect = lower value 1 | locus YDR069C, strain doa4, stronger effect = lower value 0.994 | locus YDR137W, strain rgp1, stronger effect = lower value 1.08 | locus YDR159W, strain sac3, stronger effect = lower value 0.94 | locus YDR195W, strain ref2 0.987 | locus YDR297W, strain sur2, stronger effect = lower value 0.992 | locus YDR334W, strain swr1, stronger effect = lower value 1.02 | locus YDR335W, strain msn5, stronger effect = lower value 1.02 | locus YDR392W, strain spt3, stronger effect = lower value 1.01 | locus YEL003W, strain gim4, stronger effect = lower value 0.99 | locus YEL037C, strain rad23, stronger effect = lower value 1 | locus YEL061C, strain CIN8 (second series), stronger effect = lower value 1 | locus YER015W, strain faa2, stronger effect = lower value 1.01 | locus YER016W, strain bim1, stronger effect = lower value 1.04 | locus YER111C, strain swi4, stronger effect = lower value 1.02 | locus YER155C, strain BEM2 (second series), stronger effect = lower value 1.02 | locus YFR010W, strain ubp6, stronger effect = lower value 0.983 | locus YGL167C, strain pmr1, stronger effect = lower value 1.01 | locus YGL173C, strain kem1, stronger effect = lower value 0.998 | locus YGL227W, strain vid30, stronger effect = lower value 1.01 | locus YGL240W, strain doc1, stronger effect = lower value 0.991 | locus YGL253W, strain hxk2, stronger effect = lower value 1 | locus YHR013C, strain ard1, stronger effect = lower value 1.07 | locus YHR027C, strain rpn1, stronger effect = lower value 1.01 | locus YHR030C, strain SLT2, stronger effect = lower value 0.98 | locus YHR079C, strain IRE1, stronger effect = lower value 0.965 | locus YHR142W, strain chs7, stronger effect = lower value 1.02 | locus YJL092W, strain hpr5, stronger effect = lower value 1.01 | locus YJL095W, strain BCK1 (second series), stronger effect = lower value 1.01 | locus YJL095W, strain BCK1, stronger effect = lower value 0.974 | locus YJL115W, strain asf1, stronger effect = lower value 1.01 | locus YJL129C, strain trk1, stronger effect = lower value 1.01 | locus YJL154C, strain vps35, stronger effect = lower value 1 | locus YJL164C, strain tpk1, stronger effect = lower value 0.988 | locus YJL166W, strain qcr8, stronger effect = lower value 0.985 | locus YJL187C, strain SWE1, stronger effect = lower value 0.992 | locus YJR066W, strain TOR1, stronger effect = lower value 0.942 | locus YKL160W, strain elf1, stronger effect = lower value 1.05 | locus YKR026C, strain gcn3, stronger effect = lower value 1 | locus YKR091W, strain srl3, stronger effect = lower value 0.999 | locus YLL001W, strain dnm1, stronger effect = lower value 0.987 | locus YLL026W, stronger effect = lower value 1 | locus YLL041C, strain sdh2, stronger effect = lower value 0.991 | locus YLR027C, strain aat2, stronger effect = lower value 1.01 | locus YLR113W, strain HOG1, stronger effect = lower value 0.964 | locus YLR221C, strain rsa3, stronger effect = lower value 0.992 | locus YLR258W, strain gsy2, stronger effect = lower value 1.02 | locus YLR262C, strain YPT6 (second series), stronger effect = lower value 1.01 | locus YLR320W, strain mms22, stronger effect = lower value 0.956 | locus YLR342W, strain FKS1, stronger effect = lower value 1.03 | locus YLR357W, strain rsc2, stronger effect = lower value 1 | locus YLR370C, strain arc18, stronger effect = lower value 1.01 | locus YLR384C, strain iki3, stronger effect = lower value 1.03 | locus YML120C, strain ndi1, stronger effect = lower value 0.999 | locus YMR058W, strain fet3, stronger effect = lower value 1.01 | locus YMR125W, strain sto1, stronger effect = lower value 1 | locus YMR129W, stronger effect = lower value 1 | locus YMR205C, strain PFK2, stronger effect = lower value 0.981 | locus YMR231W, strain pep5, stronger effect = lower value 1 | locus YNL071W, strain lat1, stronger effect = lower value 1.01 | locus YNL183C, strain NPR1, stronger effect = lower value 0.902 | locus YNL209W, strain ssb2, stronger effect = lower value 1.01 | locus YNL248C, strain rpa49, stronger effect = lower value 1.03 | locus YNL322C, strain KRE1 (second series), stronger effect = lower value 1.01 | locus YNR049C, strain mso1, stronger effect = lower value 0.99 | locus YOR001W, strain rrp6, stronger effect = lower value 0.965 | locus YOR070C, strain gyp1, stronger effect = lower value 1.01 | locus YOR080W, strain dia2, stronger effect = lower value 1.02 | locus YOR083W, strain WHI5, stronger effect = lower value 0.996 | locus YOR106W, strain vam3, stronger effect = lower value 1.04 | locus YOR231W, strain MKK1, stronger effect = lower value 0.977 | locus YOR265W, strain rbl2, stronger effect = lower value 1 | locus YOR270C, strain vph1, stronger effect = lower value 1.06 | locus YOR290C, strain snf2, stronger effect = lower value 1.06 | locus YPL051W, strain arl3, stronger effect = lower value 1.07 | locus YPL078C, strain atp4, stronger effect = lower value 1.04 | locus YPL106C, strain sse1, stronger effect = lower value 1.07 | locus YPL240C, strain hsp82, stronger effect = lower value 1.01 | locus YPL256C, strain CLN2, stronger effect = lower value 0.95
